# From paper PMC8384837, “Expanding the binding specificity for RNA recognition by a PUF domain”
# Biological target: PUM1 PUF domain R4-GPA (Homo sapiens, UniProt Q14671 828-1176, N971G;H972P;Q975A)
# Test: yeast three-hybrid, YBZ-1, SC-Leu-His + 0.5 mM 3-AT, 4 days
# Settings: tags: N-Gal4 AD-HA kept; label: inside an RPR1-promoter hybrid RNA with tandem MS2 sites; ssRNA
# Method in brief: (§1)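 A centromeric plasmid in strain YBZ-1 co-expressed Pumilio-1 PUF domain libraries, randomized at the three base-contacting residues of each repeat, with matching RNA elements; the strain carries a LexA–MS2 coat fusion and a HIS3 reporter. After four days on SC-Leu (input) or SC-Leu-His + 0.5 mM 3-AT (selection), the repeat regions were PCR-amplified and Illumina-sequenced. The interaction score is the log change in variant frequency from input to selection, using log2 and a pseudocount of 1 where absent.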
row,Sequence,binding signal
1,GGCUAGAACUAGUGGAUCCCCCGGCGCCCGGCGGCUCGAGCCCGGGUAAGUGUAUAUAGUCUGCAUGCCGCCGGGCGCCAUGCCUGCAGGUCGACUCUAGAAAACAUG,1.91 log2 enrichment (interaction score)
2,GGCUAGAACUAGUGGAUCCCCCGGCGCCCGGCGGCUCGAGCCCGGGUAAGUGUAAAUAGUCUGCAUGCCGCCGGGCGCCAUGCCUGCAGGUCGACUCUAGAAAACAUG,3.16 log2 enrichment (interaction score)
3,GGCUAGAACUAGUGGAUCCCCCGGCGCCCGGCGGCUCGAGCCCGGGUAAGUGUACAUAGUCUGCAUGCCGCCGGGCGCCAUGCCUGCAGGUCGACUCUAGAAAACAUG,2.05 log2 enrichment (interaction score)

# Biological target: PUM1 PUF domain R4-PYG (Homo sapiens, UniProt Q14671 828-1176, N971P;H972Y;Q975G)
# Test: as above
# Settings: tags: N-Gal4 AD-HA kept; label: inside an RPR1-promoter hybrid RNA with tandem MS2 sites; ssRNA
# Method in brief: as §1
row,Sequence,binding signal
1,GGCUAGAACUAGUGGAUCCCCCGGCGCCCGGCGGCUCGAGCCCGGGUAAGUGUAUAUAGUCUGCAUGCCGCCGGGCGCCAUGCCUGCAGGUCGACUCUAGAAAACAUG,7.83 log2 enrichment (interaction score)
2,GGCUAGAACUAGUGGAUCCCCCGGCGCCCGGCGGCUCGAGCCCGGGUAAGUGUAAAUAGUCUGCAUGCCGCCGGGCGCCAUGCCUGCAGGUCGACUCUAGAAAACAUG,5.58 log2 enrichment (interaction score)
3,GGCUAGAACUAGUGGAUCCCCCGGCGCCCGGCGGCUCGAGCCCGGGUAAGUGUACAUAGUCUGCAUGCCGCCGGGCGCCAUGCCUGCAGGUCGACUCUAGAAAACAUG,6.89 log2 enrichment (interaction score)
